SMILES strings stand for the structures. Several values for one entry are separate records, joined by “and”; a condition that tells them apart may be missing. Equal values may be shown once. Inconclusive results are not listed. Entries that show only a call come without a potency. Some compounds were tested as several samples or in several runs, with calls that do not always agree. Activity calls are given as the source filed them. The call rests on the fitted dose curve; in most records, active means well fitted cell-killing curve with a large enough effect in the repeat runs; inconclusive means weak or mixed curves, or effect the other way; inactive means flat fitted curve, though single readings scatter.
Potency means the concentration at half of the fitted maximal effect.

The assay can be described thus: qHTS assay to identify small molecule that activate the aryl hydrocarbon receptor (AhR) signaling pathway - cell viability counter screen (AID 743086). Further: nearly all actives have a fitted effect of over 45% in size. The settings on record: HepG2-AhR-luc viability, CellTiter-Fluor, 24 h; series mostly up to 70.3 µM. An excerpt:
U.S. Tox21 Program National Center for Advancing Translational Sciences [NCATS] NIH Chemical Genomics Center [NCGC] U.S. Environmental Protection Agency [EPA] National Institutes of Environmental Health Sciences [NIEHS] National Toxicology Program [NTP] U.S. Food and Drug Administration [FDA] Tox21 Assay overview: The Aryl hydrocarbon Receptor (AhR), a member of the family of basic helix-loop-helix transcription factors, is crucial to adaptive responses to environmental changes. AhR mediates cellular responses to environmental pollutants such as aromatic hydrocarbons through induction of phase I and II enzymes but also interacts with other nuclear receptor signaling pathways A cell based HepG2-AhR-luc assay (HG2L7.5c1 cell line, developed by Dr. Michael S. Denison, University of California at Davis) was used to assess the activation of AhR. HepG2 (human hepatocellular carcinoma) cells were stably transfected with an Ah receptor-responsive firefly luciferase reporter gene plasmid containing 20 dioxin responsive elements and luciferase reporter gene. Increased luciferase activity can be used to identify the compounds that induce AhR activation. The cytotoxicity of the compounds screened against the HepG2-AhR-luc cell line was tested in parallel by measuring the cell viability using CellTiter-Fluor assay in the same wells.
Tox21 Assay Protocol Summary: 4000 cells in 5 uL/well were dispensed into white wall/solid bottom 1536-well plates using a Multidrop Combi (Thermo Fisher Scientific Inc., Waltham, MA) dispenser. After the assay plates were incubated at 37C for 5 h, 23 nL of compound or DMSO vehicle was transferred to the assay plates by a pintool station (Kalypsys, San Diego, CA). The plates were incubated at 37C for 24 hr. For cell viability measurement, 1 ul/well of CellTiter-Fluor reagent (Promega, Madison, WI) was added into the assay plates using a Flying Reagent Dispenser (FRD) (Aurora Discovery, CA),and then the assay plates were incubated at 37C for 30 min. The fluorescence intensity in the plates was measured using a ViewLux plate reader (PerkinElmer, Shelton, CT), followed by the addition of 4 uL of ONE-Glo Luciferase Assay reagent (Promega) using an FRD (Aurora Discovery). After the assay plates were incubated at room temperature for 30 min, luminescence intensity was measured using a ViewLux plate reader (Perkin Elmer).
`NS(=O)(=O)O`: the Potency result was “inactive”.
Consider `Cc1cc(C)nc(NS(=O)(=O)c2ccc(N)cc2)n1`, for which the Potency result was “inactive”.
Consider `C=C(C)C(=O)OCC(C)O` (stereo not given), for which the Potency entry is “inactive”.
Then `CN(C)CCOC(C)(c1ccccc1)c1ccccn1` (stereo not given), with “inactive”; and `Cc1ncc([N+](=O)[O-])n1C`, with “inactive”; and `CCN(Cc1c(F)cccc1Cl)c1c([N+](=O)[O-])cc(C(F)(F)F)cc1[N+](=O)[O-]`, with “inactive”.
Turning to `C/C=C/C=C/C(=O)O`, the Potency result is “inactive”.
Take `CC1(C)O[C@@H]2C[C@H]3[C@@H]4CCC5=CC(=O)C=C[C@]5(C)[C@@]4(F)[C@@H](O)C[C@]3(C)[C@]2(C(=O)CO)O1`: the Potency entry was “inactive”.
With `CCCc1cc(=O)[nH]c(=S)[nH]1`, the Potency result was “inactive”.
The same measure for `CN1CCC[C@H]1c1cccnc1`: “inactive”.
With `Cc1c(C(=O)O)c(O)cc2c1C(=O)c1c(O)c([C@@H]3O[C@H](CO)[C@@H](O)[C@H](O)[C@H]3O)c(O)c(O)c1C2=O`, the Potency was 26.6 µM (active) and 21.7 µM (active).
Then `CN(C)C(=O)Nc1ccc(Cl)c(Cl)c1`, with “inactive”; and `CCCC[P+](CCCC)(CCCC)CCCC`, with “inactive”; and `C1CCC(C(CC2CCCCN2)C2CCCCC2)CC1` (stereo not given), with 18.8 µM (active).
For the molecule `Cc1ccc(S(=O)(=O)O)cc1`, the Potency entry was “inactive”.
The same measure for `O=C1OC2(c3ccccc31)c1cc(Br)c(O)c(Br)c1Oc1c2cc(Br)c(O)c1Br`: 10.6 µM (active) and 2.77 µM (active) and 6.28 µM (active).
Take `CC(C)C(=O)Nc1ccc([N+](=O)[O-])c(C(F)(F)F)c1`: the Potency result is “inactive”.
With `CN(N=O)C(=O)N[C@@H]1[C@@H](O)[C@H](O)[C@@H](CO)O[C@@H]1O`, the Potency result was “inactive”.
The same measure for `CCOC(N)=O`: “inactive”; for `CC(O)(P(=O)(O)O)P(=O)(O)O`: “inactive”; for `O=CC(=O)c1ccccc1`: “inactive”.
In the case of `O=C(O)c1ccccc1`, the Potency result is “inactive”.
The same measure for `CC12CCC(CC1)C(C)(C)O2`: “inactive”; for `C[C@](N)(Cc1ccc(O)c(O)c1)C(=O)O`: “inactive”.
Turning to `C=C1CC[C@H](O)C/C1=C\C=C1/CCC[C@]2(C)[C@@H]([C@H](C)CCCC(C)C)CC[C@@H]12`, the Potency result is “inactive”.
Then `CCN(CC)C(=O)c1cccc(C)c1`, with “inactive”; and `CC(=O)Nc1c(I)c(NC(C)=O)c(I)c(C(=O)O)c1I`, with “inactive”; and `CN(C)CCOC(c1ccccc1)c1ccccc1`, with “inactive”.
For `O=C1c2c(O)cccc2Cc2cccc(O)c21`, the Potency result was “inactive”.
On to `CC(=O)CCC(=O)O`, for which the Potency entry is “inactive”.
The same measure for `Nc1c2c(nc3ccccc13)CCCC2`: “inactive”.
Then `CC(=O)CC(c1ccccc1)c1c(O)c2ccccc2oc1=O` (stereo not given), with “inactive”; and `Oc1ccccc1`, with “inactive”.
The same measure for `COc1ccc2cc(S(=O)(=O)N[C@H](CC(=O)N[C@H](Cc3ccc(CN4[C@H](C)CCC[C@@H]4C)cc3)C(=O)N(C)C(C)C)c3ccc4c(c3)OCO4)ccc2c1`: 23 µM (active); for `O=C1NS(=O)(=O)c2ccccc21`: “inactive”.
For `O=C1NC(=O)C(c2ccccc2)(c2ccccc2)N1`, the Potency entry is “inactive”.
Regarding `CCCCCCCCCCCCCCCC[N+](C)(C)Cc1ccccc1`, the Potency is 29.8 µM (active).
Then `CC/C(=C(\c1ccccc1)c1ccc(OCCN(C)C)cc1)c1ccccc1`, with “inactive and 61.6 µM (active)”; and `OC[C@H]1O[C@H](O[C@]2(CCl)O[C@H](CCl)[C@@H](O)[C@@H]2O)[C@H](O)[C@@H](O)[C@H]1Cl`, with “inactive”; and `C1=CC2C3C=CC(C3)C2C1` (stereo not given), with “inactive”.
